Compound activity as filed in PubChem BioAssay.
Shown are actives, neighbours in structure and some others; about 27% of the full set was active somewhere.
CYP2C19 inhib – human CYP2C19 inhibition | CYP2C19 Supersomes, luciferin-H EGE luminescence, 30 min | 96,000 compounds, 21% hits | inhibition, % at 5 µM;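 active = CYP2C19 inhibition above a set limit at 5 µM in the primary screen, cut at about 50% in these data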
CYP2C9 act – activators of human CYP2C9; P11712; recombinant CYP2C9, luciferin-H conversion, luminescence; stronger effect = higher value; factor 1 = untreated enzyme, 0 = blocked; activation factor at 5 µM; 96,000 compounds, 1.4% hits; AID 1024;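 active = activation factor of 2 or more for CYP2C9 at a 5 µM dose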
Target sequence (P11712 whole entry, looked up): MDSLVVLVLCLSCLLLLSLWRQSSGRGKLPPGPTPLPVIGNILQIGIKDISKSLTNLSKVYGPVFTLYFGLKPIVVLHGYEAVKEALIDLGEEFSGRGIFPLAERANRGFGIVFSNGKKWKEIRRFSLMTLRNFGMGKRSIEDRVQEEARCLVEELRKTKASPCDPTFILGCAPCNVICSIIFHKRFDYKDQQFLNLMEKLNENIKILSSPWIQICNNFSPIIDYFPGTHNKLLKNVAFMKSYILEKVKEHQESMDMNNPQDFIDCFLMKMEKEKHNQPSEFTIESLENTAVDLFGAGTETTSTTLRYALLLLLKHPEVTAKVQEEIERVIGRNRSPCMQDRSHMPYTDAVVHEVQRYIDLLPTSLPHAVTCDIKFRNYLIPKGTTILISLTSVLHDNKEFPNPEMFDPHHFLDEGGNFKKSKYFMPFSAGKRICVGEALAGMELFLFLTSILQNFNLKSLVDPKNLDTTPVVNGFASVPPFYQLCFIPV
sEH inh – blocks human soluble epoxide hydrolase activity; recombinant human sEH enzymatic activity assay; AID 707; inhibition, % at 2 µM; 91,000 compounds, 0.34% hits; in the data active = inhibition above about 80%
sEH activator – activators of human soluble epoxide hydrolase. P34913. purified human sEH enzymatic activity, activator screen. activation, % at 2 µM. 91,000 compounds, 0.04% hits. AID 717; in the data active = activation above about 37%
CYP2C19 activ – cytochrome P450 2C19 (human) activation | recombinant CYP2C19, luciferin-H EGE luminescence; stronger effect = higher value; 0 = fully inhibited enzyme, 1 = untreated enzyme | activation factor at 5 µM | 96,000 tested, under 10 active;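 active = activation factor of at least 2 at 5 µM in the primary screen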
CYP2C9 inh – blocks human cytochrome P450 2C9; inhibition, % at 5 µM; P11712; 96,000 compounds, 20% hits; CYP2C9 Supersomes, luciferin-H conversion, luminescence;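 active = blocking of liver enzyme CYP2C9 beyond about 50% at 5 µM, limit read from the data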
Large screens that a line does not name were inactive.

Cc1cc2ncn(C(=O)N3CCOCC3)c2cc1C	none
CC(=O)C1=C(O)C(=O)N(CCc2c[nH]c3ccccc23)C1c1cccc(O)c1 (stereo unspecified)	none
COCCCN=C(c1ccco1)n1c(=S)nc(-c2ccco2)n(CCCOC)c1=S	CYP2C9 inh 61 (no result: sEH inh, sEH activator)
COc1cc(C)c(S(=O)(=O)n2ccc(C)n2)cc1C	CYP2C19 inhib 83
O=S(=O)(c1ccc(N2CCN(c3ccc(F)cc3)CC2)cc1)N1CCCC1	none
CCOC(=O)Cn1c(=N)n(Cc2ccccc2F)c2ccccc21	none
COC(=O)c1cc(=O)n(Cc2ccco2)c(=Nc2ccc(F)c(Cl)c2)s1	CYP2C19 inhib 64.1, CYP2C9 inh 68.9
CCOC(=O)N1CCN(C(=O)C2CCC(C(=O)N3CCN(C(=O)OCC)CC3)CC2)CC1 (stereo unspecified)	none (no result: CYP2C19 inhib, CYP2C9 act, CYP2C19 activ, CYP2C9 inh)
Cc1ccc2nc3c(cc(C(N)=S)c(=N)n3CCCOC(C)C)c(=O)n2c1	CYP2C19 inhib 81
Cc1ccc(NC(=O)C2CCN(C(=O)NC3CCCCC3)CC2)cc1	none (no result: CYP2C19 inhib, CYP2C9 act, CYP2C19 activ, CYP2C9 inh)
COc1ccc(C2C(C(N)=O)=C(C)Nc3ncnn32)cc1 (stereo unspecified)	none
O=C(CN(Cc1ccccc1)S(=O)(=O)c1ccc2c(c1)OCCO2)N/N=C/c1ccc(F)cc1	none
CCOC(=O)N1CCC(N2Cc3cccc(C(=O)NCC4CCN(CC(C)C)C4)c3C2=O)CC1 (stereo unspecified)	CYP2C19 inhib 86, CYP2C9 inh 96
Cn1c(=O)c2cc(S(=O)(=O)NC(C(=O)N3CCCCCC3)c3ccccc3)ccc2n(C)c1=O (stereo unspecified)	none
COc1ccc(Cl)cc1NC(=O)CSc1nnc(COc2ccccc2)n1C	CYP2C19 inhib 55
CCN(Cc1ccccc1)C(c1ccc(C)cc1)c1nnnn1C(C)(C)C (stereo unspecified)	none
COc1ccccc1CC(=O)NCc1ccc2c(c1)OCO2	CYP2C19 inhib 90
O=C(c1cc2ccccc2oc1=O)N1CCN(c2ccccn2)CC1	CYP2C19 inhib 77.1 (no result: sEH inh, sEH activator)
COc1ccc(S(=O)(=O)n2nc(OC(=O)c3ccc(C)cc3)cc2N)cc1	CYP2C9 inh 81 (no result: sEH inh, sEH activator)
N#Cc1c2n(c3c(=O)n(CC(=O)c4ccc(Br)cc4)cnc13)CCCC2	CYP2C19 inhib 53.4
COc1cc2c(cc1OC)C(=O)CC(C)S2 (stereo unspecified)	none
COc1ccc(Br)cc1CN1CCCCCCC1	none (no result: CYP2C19 inhib, CYP2C9 act, CYP2C19 activ, CYP2C9 inh)
CCC(C)[C@H](NC(=O)NCc1ccc(Cl)cc1)C(=O)OC (stereo partly specified)	CYP2C19 inhib 51.8
Cc1cccc2c(SCC(=O)NCC3CCCO3)nc(-c3ccc(F)cc3)nc12 (stereo unspecified)	CYP2C19 inhib 52
Cc1nnc(SCc2ccc(C(=O)O)cc2)s1	none
COC(=O)CSc1nc(-c2ccccc2)cc(-c2ccco2)c1C#N	CYP2C9 inh 89.3
O=C(Nc1ccc(-n2nncc2-c2ccco2)cc1)c1cc2ccccc2oc1=O	CYP2C9 inh 63
Cc1ccc(Cl)cc1Nc1nc(-c2sc(NC(=O)c3cccc(Cl)c3)nc2C)cs1	CYP2C9 inh 54.7
CCOC(=O)C1=C(N)n2c(s/c(=C/c3ccccc3)c2=O)=C(C(=O)OCC)C1c1ccccc1 (stereo unspecified)	none
Cc1nn(Cc2cccc(C(=O)Nc3ccn(Cc4ccccc4)n3)c2)c(C)c1[N+](=O)[O-]	none
CCOC(=O)c1cnc2ccc(C)cc2c1Nc1ccc(N2CCOCC2)cc1	CYP2C19 inhib 77.5, CYP2C9 inh 81.4
N#Cc1c(C(F)(F)F)cc(-c2ccccc2)nc1SCc1nc(N)nc(N2CCOCC2)n1	CYP2C19 inhib 81, CYP2C9 inh 80 (no result: sEH inh, sEH activator)
COC(=O)CNC(c1ccccc1)c1cc(Br)ccc1NC(=O)OCc1ccccc1 (stereo unspecified)	CYP2C9 inh 74
Nc1ccc(C(=O)OCc2nc3c(ccc4ccccc43)[nH]2)cc1	none (no result: CYP2C19 inhib, CYP2C9 act, CYP2C19 activ, CYP2C9 inh)
O=C(CN1C(=O)c2ccccc2C1=O)N1CCCCC1	none
CCOC(=O)c1cccc(NC(=O)C2CCCN2S(=O)(=O)c2cccc3cccnc23)c1 (stereo unspecified)	CYP2C9 inh 91.1
CCc1ccc(-n2c(SCc3c(C)noc3C)nnc2-c2ccncc2)cc1	CYP2C19 inhib 73, CYP2C9 inh 58
N#CC(c1ccc(Cl)nn1)c1ccc(Cl)cc1Cl (stereo unspecified)	CYP2C19 inhib 96
COc1ccc(S(=O)(=O)NCCC(=O)NCc2ccccc2)cc1	none (no result: sEH inh, sEH activator)
CCn1c(SCc2nc(-c3ccccc3)no2)nnc1-c1cccs1	CYP2C19 inhib 51, CYP2C9 inh 52
Cc1cc(C)c(S(=O)(=O)c2c(C)cccc2C)c(OCC(C)C)n1	CYP2C19 inhib 84, CYP2C9 inh 91 (no result: sEH inh, sEH activator)
CCOC(=O)C1=C(C)NC(=O)NC1c1ccc(N(C)C)cc1 (stereo unspecified)	none
CCN(Cc1ccccc1)S(=O)(=O)c1nc2nc(C)c(C)c(C)n2n1	none (no result: sEH inh, sEH activator)
CCCC(=O)N1CC(=O)Nc2ccc(F)cc2C1c1ccccc1 (stereo unspecified)	none
CCOC(=O)c1oc2cccc(OC(C)=O)c2c1C	CYP2C19 inhib 76
